Reference: PubChem BioAssay AID1159506 (National Center for Advancing Translational Sciences (NCATS), 2015)
Over roughly 59,000 sequences, the read-out has its median near -0.00055; the lowest 2% begin near -2. Shown is part of a subset that was picked to be rich in the lowest values.

assay: Identification of proteins required for the processing of the EWS-FLI1 nascent transcript; conditions: TC32 Ewing sarcoma NR0B1-luc vs CMV-luc (EWS-FLI1 target promoter against control promoter), 48 h; screened at 20 nM (by protocol);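 note: robust z of luciferase light less the median z of siRNAs with the same seed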
Outline: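 Three siRNAs per gene, each in a separate well at 20 nM, were transfected into TC32 cells bearing either reporter construct. Luminescence was measured two days on, and per-gene comparison relied on seed-corrected Z values.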

Sequence | seed-corrected z-score
AAUCUCUCGGUUUCGAUUC against HYKK | 1.15
UAGGGUUUGCCUUCGUGCU against CRIP1 | -3.24
UUUAGUUCCUGAUCGAAAG against ZNF800 | 1.28
UCGAUGUAGAGGAUGCUGA against GDF7 | -2.35
UAUUCGUUAUCAAAUUGUG against TMOD3 | 0.393
UUAUUUAUCUGAGUUGUGA against NFIA-AS1 | -2.52
UGGAUUGUCAACACCAAUG against CCT2 | -0.17
UGAAGAUCCAGCAAGUAUC against 6-Mar | 0.65
UUCAUUAGCACAUAAGCGG against HENMT1 | 0.665
UGUACAAUGAGGAAGCUUC against LOC728903 | -0.125
UGACCUCCAACACUAGUGC against VPS8 | 0.213
UCUCUAUCAGUUCUCUUGG against RBM20 | -0.358
UCAUUUUCCUCAUAGGUGC against LAMB2 | -0.564
UAUGUCCCAAAUAUACACC against SLC36A3 | 0.459
UCUGUGAAAAUCUUCCACG against ZNF174 | 0.076
UCCUCUGCGAAGUUCUUGG against PANX2 | -2.24
UGUUUGAUGACAAGGGUUG against POLE2 | -2.32
UUCAUCUCCACAAUCACCG against MAG | -0.753
UGUUUAUUAGAAGUGACUC against FOLR2 | -0.238
AAUGCUAUUACGGUUGAUG against FBXL6 | -0.269
AAUGUGAUCAAAAAUAGCC against NAT2 | 0.2
ACAUGAUCAACUGGUAGUC against TTBK1 | -4.16
UUCUAGAUAAUAACUCUCC against CCDC47 | 0.297

Sequence | seed-corrected z-score
UCAAUUCUGAGCUUCGGUC against SPATA13 | 0.999
UUGUGGAACAUCAUGUCUU against ADCY6 | 1.34
UCCGUGAGAACUCAUAAGG against TG | -0.13
UUUGUUCCAAGGCAUUCAC against CCDC129 | 1.07
UAACUGAUCAGACCACAAC against TUBA1A | 0.266
UCUGUUGGUACUGUGCAGG against PPA1 | -1.37
AAAGGACUGAUGUCUAACC against DHX15 | 0.0405
UCAGGUGUAGGAUUCCGAC against XAGE2 | -2.85
AGAUCUAUUGUGAACAGCC against FLT3 | -0.0495
AACCGUUCCAUAUCAUCUC against BEX5 | 0.658
AAAAGUCCAAACAAUACCC against GPR156 | -0.327
AUCGUCAUAUCUACCAUUG against USP34 | -1.15
UUCGUUAUCAAUGCAGUAG against TUBB4B | -1.5
UACGGUCACUGAUAGUUGG against CYP17A1 | -0.42
AGCUGGAUCAUUUCUACAG against PKDCC | -2.45
UUCUUCAUCAGAUGGUUCC against SF3B2 | -3.21
UUCUGAACCUUCGCAGUGC against PPP1R3B | 0.0534
UGUUGACAAACCAUCUUUC against PDPN | 0.381
AUUUAUUCCGGACACGUGG against GLI4 | -2.01
UACAUAGAAGGUGUUGGGC against CD81 | 0.0377
UCUCGAGUUAUGUGGUUGG against RAD51D | 0.265
UUAUGUCUCAUGAGUCGGU against ZNF548 | -0.149
UAAUCGUUGGGAUCCAGUC against PCDHA13 | 0.188

Sequence | seed-corrected z-score
UACCAGAUGUCUUUUGUGC against IL33 | 0.0107
UCGGAUUGAUCUGUUAUGG against CFAP54 | -1.05
UGCCGUCUUACUCUUUGCG against C19orf53 | -0.415
UCAGGUAUCUGAGAAUCUC against APOBEC3B | -0.83
UCAAGCAUCGUGUUGAGCC against TGFBI | -0.445
UACAGAUAAACGAUGAUGC against TMEM104 | -0.0479
UUCCUUUUGCGUCUGGAUC against ZC2HC1C | -1.55
UACACUUUCAAAAUCUCUC against ZNF845 | 0.844
UGGAAUAUGACUCUUUGCC against STRA8 | -0.991
ACAGGGUUAAAAUUGUCCG against M6PR | -0.318
AAAUCGAUGAGAAACCUGC against KAT6A | 0.325
AAUGAAGCAGUUCAUAAGC against ST3GAL6 | 0.107
UAGGGUCAUCGAGAGGUUC against MAML3 | -2.49
UGAUCUUAUAGUAAUCAGG against BRD4 | -2.52
UUUACAGCUGAUGAUAUGG against RWDD4 | -0.249
UGAGUUCUGAUCGCAGUUC against MCC | -0.00975
AUCAUAGCAACAGUGCUGC against IGFL1 | -2.6
UAGGUUUUCUUCGUUGUCC against MIR503HG | 0.872
UCUCUAACUUCGACCCUCU against C19orf68 | 0.527
UCGAUGUACACUUUGAGGC against B3GNT8 | 0.222
UCAACUUCCAUGAUUUUCC against IGF2BP2 | -0.332
UUCUAGCUCACUGAAGUCC against PYGL | -0.371
UUCAGAUGUCCGUCUAUGC against ABLIM3 | 0.714

Sequence | seed-corrected z-score
UGAGCACAGAAAGUGGACC against SNRPD2P1 | -0.553
UCAUGAACCCGAGCUCGAG against CD37 | -0.195
UUCGAUGAAGAAACUCUGC against DOCK11 | 0.27
UUAUUGGAGAGCACCUGGU against PADI3 | 0.0879
AAACCUUCCAUUGUUGAGG against ACADVL | 0.629
UAAACCUCCACCUAAGAGC against ELP4 | 0.275
UUAUCGAUGUCUUCGUGCC against GCK | -0.301
AGUGAUGACAUUGAUAUCG against SYDE1 | 1.21
ACUGAGCUCAUUCUUGUCC against HSF1 | -0.661
UCAGGUUUAAGAGGUAUGC against TRAM2 | 0.485
UGUCUGUUUGUUGAAACUC against APOA5 | -0.451
UCUGGAUCGAGGAAGCGAG against GNLY | -2.28
UCUUUGCCUAGUGUGGUUU against TAF9 | -0.576
UUACUGACGACAUCAUUCC against PRPF40A | -0.273
UCUUCAUUAGCUUCUUCAC against PLCXD2 | 0.44
AACACGUUGCCUGUCUUUC against NUTM2A-AS1 | 0.413
UUCCAUAUUUAUUAGAGCC against PURG | 1.54
UGAAUGCUGAGAACUGUGC against PAPPA2 | -0.138
UUCUUGACUAUCUUCAUCU against CBX4 | -0.275
UUCGAUUCAUGAAAUCUCC against GTF3C1 | 0.399
UCUGGGUUGAGGUCUACGA against LGALSL | 1.22
AGUGGAGUUAGAUAGUUGG against KDM6A | -4.37
UCUCUUCAUACUUAUUAGC against TEX43 | -2.3

Sequence | seed-corrected z-score
UCGUUUACCAAACAGUUUC against BTK | -0.0928
UUCGAUGAAAUGAUUUUCC against ZNF418 | 0.719
UACGUAAGAAAUAGGAACG against OR6C76 | -2.11
UUAGGGACGAUGUCCACGG against RSPH6A | -0.977
UGAGCCUUGAGUGCACUGG against LOC729047 | 0.713
UGACGUAUAUCAAUGCUCC against RRAGC | -0.322
UCCAUCGUCAAUGUUAUCC against HNRNPH3 | -5.45
UAACGAAUAAUUUCUGCUC against HPGDS | -0.285
UGAACAUUGAGUAACGAAC against ORAOV1 | 0.0373
UCAUCAUCAAUCACGGACG against BAP1 | -2.03
UAUACAAUGAGGCAGCUGA against ISCA1P1 | 0.235
UUUAAGUCAAAUCUUGUCC against WTIP | -0.633
UAUGGUUAGAAGAUAUCCC against IDS | 1.1
UAAGCAUCCAGUAGGCAGG against XBP1 | -3.08
AAUGAAUCAAAUGUAACGG against PNPT1 | -0.376
UUCACCAUAAACACGAUCC against DPM1 | 0.428
UUAAACUCAGGCUUUGGUC against HABP4 | -1.03
UAUCGUAAAAUCACAUGAG against AMFR | 0.503
AAAGUUGCUAUGAAGCGAG against PSMA8 | -2.62
AACCUGUCAAUUAUCACUG against EBF1 | 0.337
UACUUGAGCACGUCGAUGA against C19orf68 | -0.256
UGUUUUACAAGCAAUGUCC against TEX19 | -2.08
AUCGUUCACGUCUUGAUCC against CPSF6 | -0.744

Sequence | seed-corrected z-score
UCUUCGUUGAGUGCAUCCC against SOCS2-AS1 | -0.904
AUCUGGUUUACGGUUAUUC against MEF2C | -2.53
UCACUGUCAAACUCGUGCC against ARHGAP33 | -2.08
UCUCUAAAAGGUGUCUUGC against SH3RF2 | 0.606
ACAGGAGCCACCCUAAAAG against WDR86 | 0.75
UUUGCUAGAAGCCUUCUUG against DOK6 | -0.847
UAAACUUCCCUUUAAAAAC against IRF8 | -0.00875
UAAUCUUCAUACGCAGUGC against HNRNPR | 0.713
UGACCGUUUCGGAUGAUGG against ATP2B4 | 0.168
AUUCCUGACAUUCACAUGC against ZNF439 | 0.169
UCAGGUACGACUUUCGAUA against C1orf109 | -1.21
UUCUCAUCAAACUCUACAC against OLFML3 | 0.213
UCAAGUAAACUAGUCGUUU against VKORC1L1 | -0.26
UUCUUGACUGCUGGUAUAG against C3orf30 | -0.465
UAGUCGUCAAGCACUUGGU against SFTPB | -0.3
UGUUCUUGUAUUUCGCUUG against ZBED9 | -0.528
UAUAUUAGCGGUAACGGUG against RPL15P3 | -2.66
UCAGGGUAUUUGGUGAGGG against KCTD1 | -0.632
